Source: PubChem BioAssay (Tox21)
Results filed as inconclusive are left out. A call without a number means that no potency is given here. The source holds several records for some structures; these can differ, active in one and inactive in another. Active and inactive are the calls of the source. Unless noted, the call rests on the fitted dose curve; in most records, active means well fitted curve in the direction sought with a large enough effect in the repeat runs; inconclusive means weak or mixed curves; inactive means no such curve, though single readings can be large; an effect the other way counts as inactive or inconclusive.

How the values were obtained:
[1] = biological target: Progesterone receptor (Homo sapiens) (UniProt P06401); test: qHTS assay to identify small molecule antagonists of the progesterone receptor (PR) signaling pathway (AID 1346795; active means well fitted inhibition curve with a large enough effect in the signal ratio in the repeat runs, not every such curve was filed as active; the % refers to the signal ratio; further: potency means the concentration at half of the fitted maximal effect)
Sequence of Progesterone receptor (Homo sapiens) (P06401 whole entry, looked up): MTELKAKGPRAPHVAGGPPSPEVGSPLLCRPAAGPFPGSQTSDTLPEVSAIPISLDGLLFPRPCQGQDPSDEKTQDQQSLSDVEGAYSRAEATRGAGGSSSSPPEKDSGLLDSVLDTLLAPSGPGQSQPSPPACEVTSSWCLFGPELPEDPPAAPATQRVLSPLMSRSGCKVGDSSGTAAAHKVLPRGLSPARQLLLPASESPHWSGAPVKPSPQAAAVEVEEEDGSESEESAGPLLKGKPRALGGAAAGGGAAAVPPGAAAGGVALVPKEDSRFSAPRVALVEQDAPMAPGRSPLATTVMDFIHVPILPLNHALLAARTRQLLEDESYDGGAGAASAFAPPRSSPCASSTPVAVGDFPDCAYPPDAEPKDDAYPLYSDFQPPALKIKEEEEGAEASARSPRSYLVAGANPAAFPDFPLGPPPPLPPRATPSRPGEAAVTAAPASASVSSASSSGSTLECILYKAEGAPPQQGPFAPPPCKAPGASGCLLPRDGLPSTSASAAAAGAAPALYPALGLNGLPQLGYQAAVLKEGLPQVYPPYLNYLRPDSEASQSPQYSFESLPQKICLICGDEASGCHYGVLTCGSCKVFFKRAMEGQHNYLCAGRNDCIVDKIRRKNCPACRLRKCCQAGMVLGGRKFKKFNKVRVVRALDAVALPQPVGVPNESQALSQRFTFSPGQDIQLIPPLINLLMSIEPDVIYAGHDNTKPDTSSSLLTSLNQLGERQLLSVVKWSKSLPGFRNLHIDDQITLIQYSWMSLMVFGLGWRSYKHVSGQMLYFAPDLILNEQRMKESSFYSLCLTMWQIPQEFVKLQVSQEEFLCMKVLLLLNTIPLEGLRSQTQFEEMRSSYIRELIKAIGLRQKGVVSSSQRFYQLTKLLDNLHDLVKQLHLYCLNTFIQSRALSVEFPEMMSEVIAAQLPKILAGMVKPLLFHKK
Outline: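 HEK293T PR-UAS-bla reporter cells in charcoal-stripped serum (2%) received compound after a 6 hr settling period, followed by R5020 agonist at 1 nM final; 16 hr incubation preceded the FRET substrate step and fluorescence measurement.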

[2] = qHTS assay to identify small molecule agonists of the TGF-beta/Smad signaling pathway - cell viability counter screen (AID 1346829); further: top concentration of the series differs between compounds; nearly all actives have a fitted effect of over 45% in size
Outline: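 Luminescence from CellTiter-Glo, read after a 30 min room-temperature incubation, gives cell viability of SBE-bla HEK 293T cells treated 5 hr with compounds at 37 C.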

[3] = qHTS assay to identify small molecule agonists of the TGF-beta/Smad signaling pathway (AID 1346859; active means well fitted activation curve with a large enough effect in the signal ratio in the repeat runs, not every such curve was filed as active; the % refers to the signal ratio; further: potency means the concentration at half of the fitted maximal effect; on activation: series mostly up to about 77 µM)
Outline: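 Smad-responsive beta-lactamase reporter cells (HEK 293T) received compounds from DMSO stocks after overnight attachment, were incubated 5 hr, then treated 2 hr with FRET substrate before dual-emission fluorescence measurement (405 nm excitation).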

[4] = biological target: Thyrotropin-releasing hormone receptor (Homo sapiens) (UniProt P34981); test: qHTS assay to identify small molecule antagonists of the thyrotropin-releasing hormone receptor (TRHR) signaling pathway (AID 1346877; active means well fitted inhibition curve with a large enough effect in the repeat runs, not every such curve was filed as active; further: series mostly up to about 51 µM)
Sequence of Thyrotropin-releasing hormone receptor (Homo sapiens) (P34981 whole entry, looked up): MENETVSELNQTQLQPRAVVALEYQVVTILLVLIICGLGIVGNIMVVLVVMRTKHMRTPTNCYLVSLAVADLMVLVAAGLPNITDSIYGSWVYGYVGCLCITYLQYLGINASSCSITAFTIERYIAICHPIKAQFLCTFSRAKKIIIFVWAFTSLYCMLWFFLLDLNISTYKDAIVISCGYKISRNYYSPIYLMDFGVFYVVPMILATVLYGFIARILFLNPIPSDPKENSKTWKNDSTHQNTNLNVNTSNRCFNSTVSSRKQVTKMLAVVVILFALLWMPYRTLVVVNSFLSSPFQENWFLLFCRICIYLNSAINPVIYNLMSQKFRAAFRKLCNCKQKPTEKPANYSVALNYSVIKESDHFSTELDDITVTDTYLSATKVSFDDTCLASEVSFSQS
Outline: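 Intracellular calcium fluorescence, read kinetically every second over 3 min, reports TRH-evoked signalling in HEK293 cells carrying TRHR. Test compounds were added 5 min ahead of a 1 nM TRH challenge.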

[5] = Human pregnane X receptor (PXR) small molecule agonists, qHTS cell viability counter screen (AID 1346977); further: nearly all actives have a fitted effect of over 50% in size; further: potency means the concentration at half of the fitted maximal effect
Outline: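 Measures live-cell protease fluorescence (CellTiter-Fluor) in PXR-Luc HepG2 cells treated 24hr with compounds at 37C. Cells had 5hr to attach before pin transfer of DMSO solutions.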

[6] = Caspase-3/7 induction in CHO-K1 cells by small molecules, qHTS cell viability counter screen (AID 1346979); further: nearly all actives have a fitted effect of over 35% in size; further: potency means the concentration at half of the fitted maximal effect
Outline: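 In the same wells as the caspase read, viability of compound-treated wild-type CHO-K1 cells was assessed using CellTiter-Fluor, added after 16hr at 37C and measured by fluorescence following 1hr further incubation.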

[7] = Caspase-3/7 induction in CHO-K1 cells by small molecules, qHTS assay (AID 1346980); further: nearly all actives have a fitted effect of over 15% in size; further: potency means the concentration at half of the fitted maximal effect
Outline: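 Wild-type cells were seeded at 1,500 per well and settled 5 hr at 37 C, 5% CO2, then exposed to DMSO-dissolved compounds for 17 hr. Caspase-Glo 3/7 reagent was added, and luminescence was read after 30min at room temperature.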

[8] = Caspase-3/7 induction in HepG2 cells by small molecules, qHTS cell viability counter screen (AID 1346981); further: nearly all actives have a fitted effect of over 30% in size; further: potency means the concentration at half of the fitted maximal effect
Outline: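 HepG2, WT, 2,000 cells/well; 5 hr pre-incubation 37 C/5% CO2; compound pin-transferred from DMSO; 16 hr exposure; CellTiter-Fluor, 1 hr; fluorescence read.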

[9] = biological target: Nuclear receptor subfamily 1 group I member 2 (Homo sapiens) (UniProt O75469); test: Human pregnane X receptor (PXR) small molecule agonists, qHTS assay (AID 1346982); further: nearly all actives have a fitted effect of over 35% in size; further: potency means the concentration at half of the fitted maximal effect
Sequence of Nuclear receptor subfamily 1 group I member 2 (Homo sapiens) (O75469 whole entry, looked up): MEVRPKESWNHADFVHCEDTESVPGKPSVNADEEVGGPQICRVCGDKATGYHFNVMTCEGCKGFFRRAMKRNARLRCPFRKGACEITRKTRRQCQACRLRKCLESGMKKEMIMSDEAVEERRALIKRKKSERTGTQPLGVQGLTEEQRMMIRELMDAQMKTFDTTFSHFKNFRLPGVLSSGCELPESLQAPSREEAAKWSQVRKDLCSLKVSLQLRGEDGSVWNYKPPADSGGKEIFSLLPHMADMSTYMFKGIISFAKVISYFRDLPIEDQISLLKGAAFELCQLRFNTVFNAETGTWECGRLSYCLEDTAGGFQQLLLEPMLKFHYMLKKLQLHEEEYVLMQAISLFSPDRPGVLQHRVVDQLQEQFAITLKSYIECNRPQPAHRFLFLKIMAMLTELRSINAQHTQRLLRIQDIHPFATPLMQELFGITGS
Outline: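 Luciferase signal from ONE-Glo (30 min, room temperature) measured activation of hPXR-driven CYP3A4 reporter expression in PXR-Luc HepG2 cells treated with compounds for 24 hr at 37 C.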

[10] = biological target: Nuclear receptor subfamily 1 group I member 2 (Rattus norvegicus) (UniProt Q9R1A7); test: Rat pregnane X receptor (rPXR) activation by small molecules, qHTS assay (AID 1346983); conditions: rPXR luciferase reporter cells, One-Glo luminescence, 24 h; stronger effect = higher value; further: nearly all actives have a fitted effect of over 20% in size
Sequence of Nuclear receptor subfamily 1 group I member 2 (Rattus norvegicus) (Q9R1A7 whole entry, looked up): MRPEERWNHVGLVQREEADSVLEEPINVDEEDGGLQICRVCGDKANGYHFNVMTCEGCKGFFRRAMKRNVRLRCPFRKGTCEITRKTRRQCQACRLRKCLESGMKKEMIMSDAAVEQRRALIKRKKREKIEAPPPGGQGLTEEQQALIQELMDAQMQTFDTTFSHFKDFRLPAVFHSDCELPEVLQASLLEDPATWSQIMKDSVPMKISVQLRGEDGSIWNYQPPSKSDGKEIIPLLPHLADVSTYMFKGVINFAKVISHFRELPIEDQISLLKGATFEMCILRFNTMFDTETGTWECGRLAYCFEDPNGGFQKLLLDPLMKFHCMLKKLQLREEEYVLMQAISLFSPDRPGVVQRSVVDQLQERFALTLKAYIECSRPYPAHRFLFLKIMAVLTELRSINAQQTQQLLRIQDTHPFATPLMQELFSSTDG
Outline: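 Cell-based rPXR luciferase reporter assay, 2,000 cells per well, rested 5hr at 37 C before compound addition in DMSO, then 24 hr at 37 C. One-Glo reagent was added and luminescence read after 30 min at room temperature.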

[11] = biological target: Nuclear receptor subfamily 1 group I member 2 (Homo sapiens) (UniProt O75469); test: CYP3A4 induction through human pregnane X receptor (PXR) by small molecules, qHTS assay (AID 1346984); further: nearly all actives have a fitted effect of over 40% in size
Outline: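 Luminescence readout: luciferase signal after One-Glo (30 min, room temperature), following 3 h at 37C with 3uM final Luciferin-IPA P450 substrate. Cells were DPX-2 (HepG2, PXR/CYP3A4-luc co-transfected) dosed for 24 h.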

[12] = biological target: Nuclear receptor subfamily 1 group I member 2 (Homo sapiens) (UniProt O75469); test: Human pregnane X receptor (PXR) activation by small molecules, qHTS assay (AID 1346985); further: nearly all actives have a fitted effect of over 40% in size; further: potency means the concentration at half of the fitted maximal effect
Outline: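 DPX-2 cells (HepG2 co-transfected with a PXR response element and a CYP3A4-promoter luciferase construct) were seeded at 2,000 per well, rested 5 hr at 37C, then exposed to DMSO-dissolved compounds for 24 hr. Activation was read as luciferase luminescence.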

[13] = biological target: Cytochrome P450 2D6 (Homo sapiens) (UniProt P10635); test: Cytochrome P450 Family 2 Subfamily D Member 6 (CYP2D6) small molecule antagonists: luciferase reporter qHTS assay (AID 1671196); further: nearly all actives have a fitted effect of over 50% in size; further: potency means the concentration at half of the fitted maximal effect
Sequence of Cytochrome P450 2D6 (Homo sapiens) (P10635 whole entry, looked up): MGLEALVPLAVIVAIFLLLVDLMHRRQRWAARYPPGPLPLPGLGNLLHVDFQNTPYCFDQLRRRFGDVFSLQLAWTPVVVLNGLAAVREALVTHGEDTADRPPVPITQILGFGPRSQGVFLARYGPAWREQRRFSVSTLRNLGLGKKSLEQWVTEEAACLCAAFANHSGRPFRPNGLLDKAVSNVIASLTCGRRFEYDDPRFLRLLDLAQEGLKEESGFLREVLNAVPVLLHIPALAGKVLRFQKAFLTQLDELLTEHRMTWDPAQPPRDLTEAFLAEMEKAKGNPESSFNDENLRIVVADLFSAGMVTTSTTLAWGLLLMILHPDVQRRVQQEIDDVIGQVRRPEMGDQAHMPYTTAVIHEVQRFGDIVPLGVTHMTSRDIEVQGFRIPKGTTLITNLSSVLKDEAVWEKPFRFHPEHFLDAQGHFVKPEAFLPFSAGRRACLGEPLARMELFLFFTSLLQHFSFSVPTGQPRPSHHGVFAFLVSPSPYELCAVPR
Outline: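 Read-out is luminescence from luciferin formed by CYP2D6 turnover of a proluciferin substrate, recorded as relative luminescence units. Reactions ran 1 h at room temperature after NADPH regeneration solution was added.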

[14] = qHTS assay to identify small molecule antagonists of the progesterone receptor (PR) signaling pathway - cell viability counter screen (AID 1346798); further: nearly all actives have a fitted effect of over 50% in size; further: potency means the concentration at half of the fitted maximal effect
Outline: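 Same-well multiplex: after 16 hr at 37C with compound and R5020 stimulation, HEK293T cells carrying a UAS-bla reporter received LiveBLAzer substrate (2 hr RT), then CellTiter-Glo (30 min RT) for luminescent viability.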

[15] = qHTS assay to identify small molecule agonists of the progesterone receptor (PR) signaling pathway - cell viability counter screen (AID 1346799; calls by dose curve; further: nearly all actives have a fitted effect of over 45% in size; further: potency means the concentration at half of the fitted maximal effect)
Outline: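 Counter screen for cytotoxicity: compound-treated PR-UAS-bla HEK293T cells (16 hr, 37C, 5% CO2) were assayed with CellTiter-Glo, luminescence measured after 30 min at room temperature.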

[16] = qHTS assay to identify small molecule antagonists of the TGF-beta/Smad signaling pathway - cell viability counter screen (AID 1346824); further: nearly all actives have a fitted effect of over 50% in size
Outline: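 SBE-bla HEK 293T cells were plated overnight at 37 C, then given compounds in DMSO plus TGF-beta1 (added as 0.25 ng/mL solution) for 5 hr. After the bla read, CellTiter-Glo was added to the same wells and luminescence read after 30 min at room temperature.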

[17] = biological target: Thyrotropin-releasing hormone receptor (Homo sapiens) (UniProt P34981); test: qHTS assay to identify small molecule agonists of the thyrotropin-releasing hormone receptor (TRHR) signaling pathway (AID 1346891; calls by dose curve;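 further: HEK293 cells expressing TRHR with calcium dye readout; series mostly up to about 58 µM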)
Outline: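 Agonist-mode calcium mobilisation screen: TRHR-transfected HEK293 cells cultured overnight (18 h), dye-loaded for 2 h at 37 °C, exposed to compounds, and monitored by fluorescence for 3 min.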

[18] = Caspase-3/7 induction in HepG2 cells by small molecules, qHTS assay (AID 1346978); further: nearly all actives have a fitted effect of over 15% in size; further: potency means the concentration at half of the fitted maximal effect
Outline: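 Wild-type HepG2 cells (2,000/well) were settled 5 h at 37 C, 5% CO2, then exposed to compounds in DMSO for 17 h. Caspase-3/7 activity was read by luminescence 30 min after adding Caspase-Glo 3/7 reagent at room temperature.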

[19] = biological target: Cytochrome P450 2C19 (Homo sapiens) (UniProt P33261); test: Cytochrome P450 Family 2 Subfamily C Member 19 (CYP2C19) small molecule antagonists: luciferase reporter qHTS assay (AID 1671197); further: nearly all actives have a fitted effect of over 65% in size; further: potency means the concentration at half of the fitted maximal effect
Sequence of Cytochrome P450 2C19 (Homo sapiens) (P33261 whole entry, looked up): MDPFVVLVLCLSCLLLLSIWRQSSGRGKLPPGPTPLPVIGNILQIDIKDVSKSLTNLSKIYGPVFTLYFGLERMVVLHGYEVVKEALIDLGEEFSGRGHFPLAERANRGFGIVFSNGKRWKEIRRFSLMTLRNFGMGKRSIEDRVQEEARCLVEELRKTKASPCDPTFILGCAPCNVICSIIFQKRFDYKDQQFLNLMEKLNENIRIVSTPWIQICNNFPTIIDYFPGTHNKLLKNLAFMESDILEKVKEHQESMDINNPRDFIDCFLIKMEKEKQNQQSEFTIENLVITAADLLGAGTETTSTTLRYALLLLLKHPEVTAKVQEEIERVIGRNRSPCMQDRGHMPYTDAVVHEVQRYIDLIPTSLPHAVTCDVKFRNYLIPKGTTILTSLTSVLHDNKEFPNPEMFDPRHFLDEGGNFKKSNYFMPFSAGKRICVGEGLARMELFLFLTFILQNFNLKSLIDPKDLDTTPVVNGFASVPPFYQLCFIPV
Outline: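 CYP2C19 P450-Glo, 1536-well qHTS. Cpd + enzyme/proluciferin substrate 10 min RT; + NADPH regen, 37C 1 h; stop with luciferin detection reagent, 20 min RT, luminescence (RLU). Pos ctrl ketoconazole.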

[20] = biological target: Progesterone receptor (Homo sapiens) (UniProt P06401); test: qHTS assay to identify small molecule agonists of the progesterone receptor (PR) signaling pathway (AID 1346784; calls by dose curve; further: nearly all actives have a fitted effect of over 30% in size)
Outline: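 Agonist mode, quantitative HTS format in a HEK 293T line expressing a UAS-controlled beta-lactamase reporter; 16 hr compound exposure at 37C in 2% charcoal-stripped FBS, then LiveBLAzer B/G FRET fluorescence.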

Compound | Potency [1] | Potency [2] | Potency [3] | Potency [4] | Potency [5] | Potency [6] | Potency [7] | Potency [8] | Potency [9] | max activation [10] | Potency [11] | Potency [12] | Potency [13] | Potency [14] | Potency [15] | Potency [16] | outcome [17] | Potency [18] | Potency [19] | Potency [20]
CCCCCCCCCCCCOCCOCCOCCOCCOCCOCCOCCOCCOCCO | 23.7 µM (active) | inactive | inactive | inactive | 11.9 µM (active) | 11.9 µM (active) | inactive | 29.8 µM (active) | 7.5 µM (active) | -18.4% (inactive) | inactive | inactive | inactive |  |  |  |  |  |  | 
c1ccc(SSc2ccccc2)cc1 |  | inactive |  | inactive | inactive |  | inactive | inactive | 27.5 µM (active) |  |  |  |  | inactive | inactive | inactive | inactive | inactive | 22.6 µM (active) | 
O=C1CCc2cc(OCCCCc3nnnn3C3CCCCC3)ccc2N1 |  | inactive |  | inactive |  |  | inactive | inactive | 13.3 µM (active) |  |  |  | inactive |  |  | inactive | inactive | inactive |  | inactive
CCN(CC)C(=O)c1cc(S(=O)(=O)Cc2ccccc2)c(N2CCC(c3ccccc3)CC2)cc1N(CC)CCN(C)C |  |  |  | inactive | 13.5 µM (active) | 21.4 µM (active) | 24.1 µM (active) | 17 µM (active) | 3.4 µM (active) |  |  |  | 8.84 µM (active) | 19.1 µM (active) | 8.53 µM (active) |  | inactive | 19.1 µM (active) |  | 
CCC(=O)OC(=O)CC | inactive | inactive | inactive | inactive | inactive | inactive | inactive | inactive | inactive |  |  |  | 62.8 µM (active) | inactive | 54 µM (active) | inactive |  | inactive | inactive | 
C[Si](Cl)(c1ccccc1)c1ccccc1 | 29.9 µM (active) | inactive | inactive |  | inactive | inactive | inactive | inactive | 59.6 µM (active) |  |  |  |  | inactive |  | inactive |  |  | 1.95 µM (active) | 
Cc1cc(C(C)(C)C)c(O)c(C)c1Cn1c(=O)n(Cc2c(C)cc(C(C)(C)C)c(O)c2C)c(=O)n(Cc2c(C)cc(C(C)(C)C)c(O)c2C)c1=O |  | inactive |  | inactive | inactive | 27.3 µM (active) | inactive | inactive |  |  |  |  |  | inactive | inactive |  |  | inactive |  | 
O=S(=O)(O)c1ccccc1/C=C/c1ccc(-c2ccc(/C=C/c3ccccc3S(=O)(=O)O)cc2)cc1 |  | inactive | 44.3 µM (active) | inactive |  |  | inactive | inactive | inactive |  |  |  | inactive | inactive | inactive | inactive |  | inactive |  | 
C#C[C@]1(OC(C)=O)CC[C@H]2[C@@H]3CCC4=C/C(=N/O)CC[C@@H]4[C@H]3CC[C@@]21CC | 29.8 µM (active) | inactive | inactive | inactive |  |  | inactive | inactive | 29.8 µM (active) |  | inactive | 7.94 µM (active) | 27.5 µM (active) |  |  | inactive | inactive | inactive | 4.36 µM (active) | 
COc1ccc2c(c1)c(CC(=O)OC/C=C(\C)CC/C=C(\C)CCC=C(C)C)c(C)n2C(=O)c1ccc(Cl)cc1 |  | inactive |  | inactive | inactive | inactive | inactive | inactive |  |  |  |  |  | inactive | inactive | inactive | inactive | inactive | 15.5 µM (active) | 
CNC(=O)c1ccccc1Sc1ccc2c(/C=C/c3ccccn3)n[nH]c2c1 | 16.8 µM (active) |  | inactive | inactive |  | 26.6 µM (active) | inactive |  | 0.376 µM (active) |  |  |  | 30.9 µM (active) |  | 33.5 µM (active) |  | inactive | inactive | 17.4 µM (active) | 
CCCCC/C=C\C/C=C\CCCCCCCC(=O)O | inactive | inactive |  | inactive | inactive | 60.1 µM (active) | inactive | inactive | 60.1 µM (active) | -4.54% (inactive) | inactive | inactive | 31.2 µM (active) | inactive |  | inactive | inactive | inactive | 22.1 µM (active) and inactive | 
